# Results: PubChem BioAssay AID1159580 (chemical genetic matrix, 2015)
# Hit rate of the full screen: of about 5,500 compounds, about 2,000 (36%) were called active. Inconclusive results (about 18%) are left out. The list shows a part of the results. A number with no mark means an inactive call. No stated cut-off is given here; in the data, active means normalized growth mostly below about 0.91 (no sharp cut-off); inconclusive means no clear call, values can overlap the other calls; inactive means mostly above about 0.92.
# Assay: chemical genetic growth profiling, strain panel (AID 1159580);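 further: tested at 20 µM; growth read once vehicle control cultures reached saturation at 30 °C; 1 = growth at the plate median or of vehicle wells; lower values mean less growth of the strain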
# Settings: growth OD
compound,measurement,setting,value
CC(=O)Oc1ccc(O)cc1,normalized growth,"S. cerevisiae deletion strains, locus YJL187C, strain SWE1, hits give low values",0.978
same,normalized growth,"S. cerevisiae deletion strains, locus YJR043C, strain POL32, hits give low values",0.929
same,normalized growth,"S. cerevisiae deletion strains, locus YJR075W, strain HOC1, hits give low values",0.955
same,normalized growth,"S. cerevisiae deletion strains, locus YKL009W, strain mrt4, hits give low values",1.02
same,normalized growth,"S. cerevisiae deletion strains, locus YKL068W, hits give low values",1.01
same,normalized growth,"S. cerevisiae deletion strains, locus YKL085W, strain MDH1 (second series), hits give low values",1.04
same,normalized growth,"S. cerevisiae deletion strains, locus YKL085W, strain MDH1, hits give low values",1.04
same,normalized growth,"S. cerevisiae deletion strains, locus YKL160W, strain elf1, hits give low values",0.995
same,normalized growth,"S. cerevisiae deletion strains, locus YKR001C, strain vps1, hits give low values",0.945
same,normalized growth,"S. cerevisiae deletion strains, locus YKR026C, strain gcn3, hits give low values",0.979
same,normalized growth,"S. cerevisiae deletion strains, locus YKR091W, strain srl3, hits give low values",0.985
same,normalized growth,"S. cerevisiae deletion strains, locus YLL001W, strain dnm1, hits give low values",0.994
same,normalized growth,"S. cerevisiae deletion strains, locus YLL026W, hits give low values",0.987
same,normalized growth,"S. cerevisiae deletion strains, locus YLL041C, strain sdh2, hits give low values",0.99
same,normalized growth,"S. cerevisiae deletion strains, locus YLR027C, strain aat2, hits give low values",0.993
same,normalized growth,"S. cerevisiae deletion strains, locus YLR039C, strain RIC1, hits give low values",1.05
same,normalized growth,"S. cerevisiae deletion strains, locus YLR058C, strain SHM2, hits give low values",0.991
same,normalized growth,"S. cerevisiae deletion strains, locus YLR102C, strain apc9, hits give low values",1.02
same,normalized growth,"S. cerevisiae deletion strains, locus YLR221C, strain rsa3, hits give low values",0.959
same,normalized growth,"S. cerevisiae deletion strains, locus YLR258W, strain gsy2, hits give low values",0.989
same,normalized growth,"S. cerevisiae deletion strains, locus YLR262C, strain YPT6 (second series), hits give low values",0.996
same,normalized growth,"S. cerevisiae deletion strains, locus YLR262C, strain YPT6, hits give low values",0.926
same,normalized growth,"S. cerevisiae deletion strains, locus YLR268W, strain sec22, hits give low values",0.977
same,normalized growth,"S. cerevisiae deletion strains, locus YLR320W, strain mms22, hits give low values",0.923
same,normalized growth,"S. cerevisiae deletion strains, locus YLR330W, strain CHS5, hits give low values",0.914 (active)
same,normalized growth,"S. cerevisiae deletion strains, locus YLR342W, strain FKS1 (second series), hits give low values",0.819
same,normalized growth,"S. cerevisiae deletion strains, locus YLR342W, strain FKS1, hits give low values",0.979
same,normalized growth,"S. cerevisiae deletion strains, locus YLR357W, strain rsc2, hits give low values",0.988
same,normalized growth,"S. cerevisiae deletion strains, locus YLR370C, strain arc18, hits give low values",1
same,normalized growth,"S. cerevisiae deletion strains, locus YLR371W, strain rom2, hits give low values",1.02
same,normalized growth,"S. cerevisiae deletion strains, locus YLR384C, strain iki3, hits give low values",0.997
same,normalized growth,"S. cerevisiae deletion strains, locus YLR418C, strain cdc73, hits give low values",0.934
same,normalized growth,"S. cerevisiae deletion strains, locus YML016C, strain PPZ1, hits give low values",1.01
same,normalized growth,"S. cerevisiae deletion strains, locus YML032C, strain rad52, hits give low values",0.967
same,normalized growth,"S. cerevisiae deletion strains, locus YML120C, strain ndi1, hits give low values",1.02
same,normalized growth,"S. cerevisiae deletion strains, locus YML124C, strain tub3, hits give low values",1.03
same,normalized growth,"S. cerevisiae deletion strains, locus YMR058W, strain fet3, hits give low values",0.979
same,normalized growth,"S. cerevisiae deletion strains, locus YMR078C, strain ctf18, hits give low values",1.03
same,normalized growth,"S. cerevisiae deletion strains, locus YMR125W, strain sto1, hits give low values",0.977
same,normalized growth,"S. cerevisiae deletion strains, locus YMR129W, hits give low values",0.99
same,normalized growth,"S. cerevisiae deletion strains, locus YMR205C, strain PFK2, hits give low values",1
same,normalized growth,"S. cerevisiae deletion strains, locus YMR223W, strain ubp8, hits give low values",1
same,normalized growth,"S. cerevisiae deletion strains, locus YMR231W, strain pep5, hits give low values",0.962
same,normalized growth,"S. cerevisiae deletion strains, locus YMR263W, strain SAP30, hits give low values",0.991
same,normalized growth,"S. cerevisiae deletion strains, locus YMR307W, strain GAS1, hits give low values",0.791
same,normalized growth,"S. cerevisiae deletion strains, locus YNL067W, strain RPL9B, hits give low values",0.966
same,normalized growth,"S. cerevisiae deletion strains, locus YNL071W, strain lat1, hits give low values",0.961
same,normalized growth,"S. cerevisiae deletion strains, locus YNL128W, strain TEP1, hits give low values",1.01
same,normalized growth,"S. cerevisiae deletion strains, locus YNL153C, strain GIM3, hits give low values",0.956
same,normalized growth,"S. cerevisiae deletion strains, locus YNL209W, strain ssb2, hits give low values",0.988
same,normalized growth,"S. cerevisiae deletion strains, locus YNL233W, strain BNI4, hits give low values",0.94
same,normalized growth,"S. cerevisiae deletion strains, locus YNL248C, strain rpa49, hits give low values",0.956
same,normalized growth,"S. cerevisiae deletion strains, locus YNL250W, strain rad50, hits give low values",1.04
same,normalized growth,"S. cerevisiae deletion strains, locus YNL271C, strain bni1, hits give low values",1.04
same,normalized growth,"S. cerevisiae deletion strains, locus YNL298W, strain CLA4, hits give low values",1.03
same,normalized growth,"S. cerevisiae deletion strains, locus YNL307C, strain MCK1, hits give low values",0.96
same,normalized growth,"S. cerevisiae deletion strains, locus YNL322C, strain KRE1 (second series), hits give low values",0.993
same,normalized growth,"S. cerevisiae deletion strains, locus YNL322C, strain KRE1, hits give low values",0.996
same,normalized growth,"S. cerevisiae deletion strains, locus YNR049C, strain mso1, hits give low values",0.989
same,normalized growth,"S. cerevisiae deletion strains, locus YNR052C, strain pop2, hits give low values",1.02
same,normalized growth,"S. cerevisiae deletion strains, locus YOL012C, strain htz1",0.741
same,normalized growth,"S. cerevisiae deletion strains, locus YOL147C, strain pex11, hits give low values",1.03
same,normalized growth,"S. cerevisiae deletion strains, locus YOR001W, strain rrp6, hits give low values",0.992
same,normalized growth,"S. cerevisiae deletion strains, locus YOR061W, strain CKA2, hits give low values",1.01
same,normalized growth,"S. cerevisiae deletion strains, locus YOR069W, strain VPS5, hits give low values",1.01
same,normalized growth,"S. cerevisiae deletion strains, locus YOR070C, strain gyp1, hits give low values",0.975
same,normalized growth,"S. cerevisiae deletion strains, locus YOR080W, strain dia2, hits give low values",0.998
same,normalized growth,"S. cerevisiae deletion strains, locus YOR083W, strain WHI5, hits give low values",0.974
same,normalized growth,"S. cerevisiae deletion strains, locus YOR106W, strain vam3, hits give low values",0.995
same,normalized growth,"S. cerevisiae deletion strains, locus YOR136W, strain idh2, hits give low values",1.01
same,normalized growth,"S. cerevisiae deletion strains, locus YOR144C, strain elg1, hits give low values",1.03
same,normalized growth,"S. cerevisiae deletion strains, locus YOR184W, strain ser1, hits give low values",0.984
same,normalized growth,"S. cerevisiae deletion strains, locus YOR265W, strain rbl2, hits give low values",1.01
same,normalized growth,"S. cerevisiae deletion strains, locus YOR270C, strain vph1, hits give low values",0.986
same,normalized growth,"S. cerevisiae deletion strains, locus YOR290C, strain snf2, hits give low values",0.995
same,normalized growth,"S. cerevisiae deletion strains, locus YOR316C, strain cot1, hits give low values",1.04
same,normalized growth,"S. cerevisiae deletion strains, locus YPL051W, strain arl3, hits give low values",0.962
same,normalized growth,"S. cerevisiae deletion strains, locus YPL078C, strain atp4, hits give low values",1.02
same,normalized growth,"S. cerevisiae deletion strains, locus YPL106C, strain sse1, hits give low values",0.991
same,normalized growth,"S. cerevisiae deletion strains, locus YPL240C, strain hsp82, hits give low values",0.999
same,normalized growth,"S. cerevisiae deletion strains, locus YPL241C, strain CIN2, hits give low values",1.02
same,normalized growth,"S. cerevisiae deletion strains, locus YPR119W, strain clb2, hits give low values",1.01
same,normalized growth,"S. cerevisiae deletion strains, locus YPR141C, strain kar3, hits give low values",1.03
same,normalized growth,"S. cerevisiae deletion strains, locus YPR163C, strain tif3, hits give low values",0.974
same,normalized growth,"S. cerevisiae deletion strains, locus YPR167C, strain met16, hits give low values",1.03
same,normalized growth,"S. cerevisiae deletion strains, strain wtn01, hits give low values",0.995
same,normalized growth,"S. cerevisiae strains, strain wild type, hits give low values",0.925
